Shown are actives, neighbours in structure and some others; about 8.1% of the full set was active somewhere.
ClpP mod – qHTS Assay for Activators of ClpP | hit rate 1.9% among 340,000 | purified B. subtilis ClpP, FRET peptide cleavage, 20 min | ATP-dependent Clp protease proteolytic subunit (Bacillus subtilis (strain 168)), P80244 | AID 651965, 2013 | Potency, µM (series often up to 57.5 µM), without a hit: at the top dose activity change, negative = active; active = well fitted falling curve with a large enough effect; inconclusive = small, poorly fitted or top-dose-only effect; inactive = no such curve, though single readings can be large or run the other way; also: the source files actives as falling curves though it sought activators and does not explain the sign; nearly all actives have a fitted effect of over 65% in size
Target sequence (P80244 whole entry, looked up): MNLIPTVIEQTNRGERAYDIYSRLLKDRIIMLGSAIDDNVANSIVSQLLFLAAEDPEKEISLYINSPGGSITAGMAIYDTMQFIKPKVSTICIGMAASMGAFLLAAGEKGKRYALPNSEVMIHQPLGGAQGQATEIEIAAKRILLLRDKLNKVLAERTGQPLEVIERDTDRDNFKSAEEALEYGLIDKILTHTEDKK
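Purified B. subtilis ClpP, 10 microg/mL final in Tris/HCl pH8 with KCl, BSA, glycerol and Tween-20, cleaved an Abz/nitrotyrosine-quenched decapeptide. Fluorescence (ex 320, em 430) was read at 0 and 20 min at room temperature. Delta was normalized to 5.8 microM ADEP and DMSO/no-enzyme controls.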
Epigenetic reg – epigenetic control regulation, reporter derepression | murine LDR cells, GFP reporter derepression, 30 h | hit rate 0.2% among 280,000 | Potency, µM (doses to about 53.9 µM), for inactives: top-dose GFP activation, hits mostly activators; also: % of control where 0% means no effect; nearly all actives have a fitted effect of over 60% in size
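Reporter derepression read as number of fluorescent GFP-positive objects, 20-120 um in size, counted by laser-scanning cytometer. Mouse LDR line with an epigenetically silenced CMV-GFP locus; compound incubation 30 h, 37 C.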
VP16 counter – counter-screen for ROR gamma inhibitors: Gal4-VP16 reporter; Drosophila S2 Gal4-VP16 UAS-luciferase, luminescence, 20 h; AID 2546; Potency, µM (doses to about 53.6 µM), for inactives: top-dose activity, negative = inhibition, most hits filed as inhibitors; hit rate 3.5% among 310,000;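 also: Gal4-VP16 expression switched on by copper sulfate through the metallothionein promoter; % is scaled to controls: 0 for no effect and ±100 for the full control effect; nearly all actives have a fitted effect of over 50% in size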
Sfp inh – inhibitors of Bacillus subtilis Sfp phosphopantetheinyl transferase; Q9F4F7; Biochemical Sfp PPTase activity, qHTS; Potency, µM, inactives show largest response in the series, negative = inhibition, usual class: inhibitors; hit rate 3.5% among 310,000;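 also: the enzyme is Sfp with the accession as filed and its product quenches rhodamine fluorescence; 0% = enzyme reaction without inhibitor and -100% = no enzyme wells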
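With Hepes-Na pH 7.6 buffer containing 10 mM MgCl2, Sfp (15 nM) modified BHQ-2-YbbR (12.5 uM) using rhodamine-CoA (5 uM). Two reads 30 minutes apart at 525/598 nm yielded each well's rate.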
RORgamma inh – blocks mouse ROR gamma transcriptional activity; hit rate 5.4% among 310,000; Drosophila S2 Gal4-RORgamma UAS-luciferase reporter, 20 h; P51450; Potency, µM (titrated, usually from 53.6 µM), for inactives: at the highest dose activity change, negative = inhibition, hits mostly inhibitors; AID 2551; also: % is scaled to controls: 0 for no effect and ±100 for the full control effect; nearly all actives have a fitted effect of over 60% in size
Target sequence (P51450 whole entry, looked up, the tested form may be a part): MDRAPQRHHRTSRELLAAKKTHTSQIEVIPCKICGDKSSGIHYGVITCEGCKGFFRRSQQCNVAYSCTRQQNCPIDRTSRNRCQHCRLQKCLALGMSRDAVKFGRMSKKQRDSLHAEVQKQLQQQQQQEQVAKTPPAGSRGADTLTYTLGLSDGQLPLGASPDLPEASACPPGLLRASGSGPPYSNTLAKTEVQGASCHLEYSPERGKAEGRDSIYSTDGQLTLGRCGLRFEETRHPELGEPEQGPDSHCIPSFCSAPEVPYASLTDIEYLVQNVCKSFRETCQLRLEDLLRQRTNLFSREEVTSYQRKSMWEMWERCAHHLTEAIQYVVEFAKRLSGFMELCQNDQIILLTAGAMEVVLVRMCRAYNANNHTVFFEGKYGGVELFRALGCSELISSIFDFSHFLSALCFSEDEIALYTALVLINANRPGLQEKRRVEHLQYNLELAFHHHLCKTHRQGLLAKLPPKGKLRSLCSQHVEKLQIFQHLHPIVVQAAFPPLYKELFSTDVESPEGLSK
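Luminescence from a UAS-regulated Photinus luciferase reporter in stably transfected Drosophila Schneider cells is measured; decreased signal marks ROR gamma inhibition. Fusion expression is induced by 700 uM copper sulfate for 20 hr.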
PINK1 expr mod – modulators of PINK1 expression; PINK1 immunofluorescence, high-content cytometry, 24 h; Potency, µM (top dose mostly 76.6 µM), without a hit: at the highest dose activation (PINK1 increase), actives largely listed as activators; hit rate 0.2% among 410,000; AID 624263; active = well fitted activation curve with a large enough effect; inconclusive = small, poorly fitted or top-dose-only effect; cell line not stated here; also: % of control where 0% means no effect; nearly all actives have a fitted effect of over 65% in size
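A stable cell line was treated with compounds at 5 concentrations for 24 hours, with CCCP as control. PINK1 levels and mitochondrial localization were measured by immunofluorescence with mitochondrial, cell and nuclear markers after fixation, read by laser-scanning cytometry.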
* = called active by the depositor; ? = inconclusive; . = not tested or not shown; ! = not confirmed by another sample; [ ] = remark or other dose. Unless noted, calls follow the shape of the dose curve; as a rule, active = well fitted curve in the direction sought with a large enough effect; inconclusive = small, poorly fitted or top-dose-only effect, or another doubt; inactive = no such curve, though single readings can be large; an effect the other way counts as inactive or inconclusive. Potency is read from the fitted curve at half-maximal effect.

SMILES	ClpP mod	Epigenetic reg	VP16 counter	Sfp inh	RORgamma inh	PINK1 expr mod
N=C1/C(=C/c2cccn2Cc2ccc(F)cc2)C(=O)N=C2SC=CN12	0%	1%	-14%	-5%	10µM*	4%
Cc1cc(C)c2cccc(NC(=S)NC(=O)c3ccccc3)c2n1	-1%	0%	3.2µM*	-14%	?	18%[38.3 µM]
COc1c(O)c(=O)n2c3ccccc3c3ccnc1c32	0%	.	.	.	.	1%
CC=Cc1cc2c(c(=O)o1)C(=O)C(O)C(C)O2 (centres undefined)	13µM*	.	.	.	.	23%
Cc1ccc(C)c2[nH]c(=O)c(C(c3nnnn3CCc3ccccc3)N3CCOCC3)cc12 (centres undefined)	28µM*	-3%	-4%	7%	22%	-3%
C=CCn1c(-c2cccc([N+](=O)[O-])c2)n[nH]c1=S	.	-1%	8.9µM*	?	2.2µM*	1%
S=C(NCc1ccncc1)Nc1cccc(Cl)c1	-5%	0%	0%	2%	15%	-3%
CCc1cccc2c(C(=O)COC(=O)c3ccccc3)c[nH]c12	-22%	1%	4%	7%	55%	4%
CN(C)c1cccc2c(S(=O)(=O)Nc3ccccn3)cccc12	-8%	-1%	-5%	3%	14%	-1%
S=c1[nH]nc([C@@H]2C[C@H]2c2ccccc2)n1-c1ccccc1Cl	0%	1%	10µM*	24%	1.4µM*	-1%
CCOC(=O)C1CCN(CC(=O)Nc2c(C(=O)OC)[nH]c3ccccc23)CC1	.	1%	-28%	14%	30%	.
Cc1cc(C(F)(F)F)nn1Cc1n[nH]c(=S)n1-c1cccc(Cl)c1	2%	-1%	?	-8%	11µM*	3%[38.3 µM]
O=C(CCc1ccccc1)Nc1nnc(-c2cccs2)o1	5%	1%	10µM*	4%	6.3µM*	2%
Cc1n[nH]c(=S)n1/N=C/c1ccc(OCc2ccc(Cl)cc2Cl)cc1	2%	-2%	11µM*	?	18µM*	7%
COc1cc(/C=C/C(=O)c2cccs2)cc(OC)c1OC	.	5%	?	?	7.9µM*	.
CCCN1CCC(=O)N(C(CSc2ccc(OC)cc2)CC(C)C)CC1 (centres undefined)	.	.	-12%	3%	39%	.
CN(C)S(=O)(=O)c1ccc(C(=O)Nc2ccccc2SCCC#N)cc1	0%	6%	7%	14µM*	30%	1%
CCOc1ccc2[nH]c(=O)c(C(c3nnnn3C3CCCCC3)N3CCN(C)CC3)cc2c1 (centres undefined)	25µM*	-1%	-8%	2%	-2%	-2%
Cc1ccc2nc(N(Cc3cccnc3)C(=O)CCOc3ccccc3)sc2c1	3%	8%	.	.	.	8%
NC(=S)NCCC[C@H](N)C(=O)O	.	2%	.	56µM*	.	.
COc1cc(C(=O)NC2CCCc3c2cnn3-c2ccccc2F)cc(OC)c1OC (centres undefined)	1%	.	5µM*	9%	-36%	1%
CC1=CC(C)(C)n2c(O)c(N=N)c3cc(C)cc1c32	0%	0%	-16%	-12%	-11%	3%
O=C(/C=C/c1ccccc1)NC(NC(=S)Nc1ccc(C(=O)O)cc1)C(Cl)(Cl)Cl (centres undefined)	0%	-1%	3%	4%	-1%[10 µM]	13%
C(=N\Nc1nc(N2CCCC2)nc(N2CCCC2)n1)/c1ccccc1OCc1ccccc1	.	4%	-21%	11%	2.8µM*	?
COc1ccc2c(c1)S/C(=C\C(=O)c1ccncc1)N2C	0%	4%	-17%	8.9µM*	-8%	4%
SMILES	ClpP mod	Epigenetic reg	VP16 counter	Sfp inh	RORgamma inh	PINK1 expr mod
O=C(Nc1ccc(N2CCN(C(=O)c3ccco3)CC2)cc1)c1ccco1	.	0%	-1%	14%	26%	0%
O=C1NCc2c1c1c3ccccc3[nH]c1c1[nH]c3ccccc3c21	4%	.	.	.	.	2%
CC1CCN(c2nc3ccc(C(=O)O)cc3s2)CC1	-3%	1%	1.4µM*	8%	0.89µM*	0%
O=c1c2sccc2[nH]c(=S)n1-c1ccccc1	.	4%	3.5µM*	79µM*	?	4%
Cc1ccc(Cl)cc1N1CCN(C(=O)c2ccc3c(c2)CCN3S(=O)(=O)c2ccccc2)CC1	1%	-1%	.	.	.	1%
C/C(=C\C(=S)Nc1ccccc1)Nc1cccc2ccccc12	?	3%	?	?	16µM*	2%
CCNc1ncc2nc(-c3cccs3)c(=O)n(CCC#N)c2n1	.	.	-1%	-5%	-1%	3%
O=c1[nH]c2ccc(S(=O)(=O)N3CCN(C4CCCCC4)CC3)cc2[nH]c1=O	28µM*	-3%	7%	24%	-4%	7%[38.3 µM]
Cc1ccc(C2/C(=C(/O)c3cnn(-c4ccccc4)c3C)C(=O)C(=O)N2CCN2CCOCC2)o1 (centres undefined)	-1%	1%	2%	50µM*	?	4%
COc1ccc(NC(=O)C(Cc2ccccc2)NS(=O)(=O)c2ccc3c(c2)CCC(=O)N3)c(OC)c1 (centres undefined)	-7%	1%	.	.	.	3%
Cc1nc2cc(NC(=O)[C@@H]3C[C@@H](Sc4ccccn4)CN3Cc3ccccc3)ccc2s1	.	.	.	.	.	0%
CS(=O)(=O)NCC(c1ccco1)N1CCN(c2ccccc2)CC1 (centres undefined)	1%	-2%	.	.	.	1%
N#C/C(=C\c1ccccc1C(F)(F)F)C(=O)Nc1ccccc1	1%	-1%	3%	20%	-11%[10 µM]	18%
COc1ccccc1OCC(=O)NCC1(N(C)C)CCCCC1	-2%	1%	.	.	.	0%
c1ccc2c(c1)Cc1cc3ccccc3nc1-2	.	0%	?	9%	11µM*!	7%
CCOc1ccccc1CNC(=O)CN(c1ccc(C)cc1)S(=O)(=O)N(C)C	0%	0%	.	.	.	2%
Cc1ccc(NC(=S)N/C(=N/S(=O)(=O)c2ccccc2)c2ccccc2)cc1	-1%	0%	13µM*	?	?	1%
CCCC(=O)N/C(N)=N/c1nc(C)c2ccccc2n1	.	1%	21%	10%	1.1µM*	4%
S=C(NCc1ccncc1)NC1CCCCC1	1%	0%	-5%	-2%	3%	2%
Cc1ccc2onc(CNC(=O)N3CCN(c4cc(Cl)ccc4C)CC3)c2c1	-2%	-2%	.	.	.	0%
NNc1nc(-c2ccccc2)cc(-c2ccccc2)n1	0%	0%	-9%	?	4.5µM*	-1%
O=C(CCSc1ccccc1)Nc1nnc(-c2ccccc2)o1	-1%	1%	11µM*	7%	10µM*	2%
Cc1cccc(NC(=O)C(=O)NCCc2csc(-c3ccc(F)cc3)n2)c1C	-2%	2%	.	.	.	1%
CCN1C(=O)c2cccc3c(NC(=O)c4ccc5c(c4)OCCO5)ccc1c23	2%	22µM*	-15%	-5%	-2%	?
Cc1ccc(-c2nn(-c3ccccc3)cc2/C=N/n2c(-c3cccs3)n[nH]c2=S)cc1	.	0%	-21%	3%	?	-1%
CC(C)c1ccc(NC(=S)NC2CCCCCC2)cc1	.	1%	16µM*	10%	2.2µM*	?
O=[N+]([O-])c1cccc(NC(=S)Nc2nc(-c3ccccc3Cl)cs2)c1	1%	.	2.5µM*	?	2µM*	?

Compound activity deposited in PubChem BioAssay by National Center for Advancing Translational Sciences (NCATS).
